Assay outcomes as filed in PubChem.
In the library only some 1.6% were active in any assay of this set; here they are far more common.
Efflux pump mplx: inhibitors of Candida antifungal efflux pumps expressed in yeast; S. cerevisiae Candida pump triplex, Nile Red efflux; inhibition, % at 10 µM; 330,000 compounds, 0.44% hits; AID 485275;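 active means plate passing quality check with inhibition over a set limit, or well fluorescence over plate mean plus 4 SD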;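 further: Nile Red retained in pooled yeast measured as flow cytometry median fluorescence; 0% = buffer negative control and 100% = Enniatin B positive control; higher means more Nile Red kept so more efflux inhibition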
Yeast superoxide: yeast age-related superoxide inhibition as caloric restriction mimetic. 330,000 compounds, 0.18% hits. S. cerevisiae aged cells, superoxide DHE fluorescence; hits give low values. AID 2690. superoxide response (% of plate mean), % at 10 µM;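 active means superoxide response under a set limit, about three screen SD below normal, cut at about 65% in these data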;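 further: yeast aged for seven days with compound at 30 °C before DHE staining; 100% = average MFI of all compound-treated wells on the plate with controls excluded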
GRK2 inh: blocks RNA aptamer binding to human GRK2. P25098. bead flow cytometry, FAM-aptamer displacement from GRK2. inhibition of aptamer binding, % at 10 µM. 330,000 compounds, 0.59% hits. AID 488847;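 active means inhibition of aptamer binding above 40%, roughly 3 SD of noise, on plates passing a quality check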;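 further: median bead fluorescence of bound FAM aptamer so fluorescent compounds give negative values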
Target sequence (P25098 whole entry, looked up): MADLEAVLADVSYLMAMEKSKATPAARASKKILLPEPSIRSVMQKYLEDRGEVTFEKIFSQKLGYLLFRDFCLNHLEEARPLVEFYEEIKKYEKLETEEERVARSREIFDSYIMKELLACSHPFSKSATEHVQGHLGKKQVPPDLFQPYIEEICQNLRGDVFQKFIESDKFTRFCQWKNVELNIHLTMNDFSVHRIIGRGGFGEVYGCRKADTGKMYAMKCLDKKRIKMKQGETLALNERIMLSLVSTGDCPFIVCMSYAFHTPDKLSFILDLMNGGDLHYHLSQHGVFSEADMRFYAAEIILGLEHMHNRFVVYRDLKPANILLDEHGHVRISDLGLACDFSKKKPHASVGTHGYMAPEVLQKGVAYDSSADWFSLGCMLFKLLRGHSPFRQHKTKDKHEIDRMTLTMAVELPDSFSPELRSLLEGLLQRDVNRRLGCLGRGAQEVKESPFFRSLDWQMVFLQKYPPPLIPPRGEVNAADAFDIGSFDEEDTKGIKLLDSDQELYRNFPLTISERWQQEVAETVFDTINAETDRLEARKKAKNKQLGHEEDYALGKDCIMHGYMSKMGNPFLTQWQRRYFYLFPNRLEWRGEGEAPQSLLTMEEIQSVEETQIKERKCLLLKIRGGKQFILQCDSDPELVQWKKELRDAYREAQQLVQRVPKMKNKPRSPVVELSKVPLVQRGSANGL
ATG4B inhibitor: blocks human ATG4B protease cleavage of LC3 substrate | Q9Y4P1 | ATG4B cleavage of LC3-PLA2, NBD-HPC fluorescence, 1 h | inhibition, % at 8.33 µM | 340,000 compounds, 0.51% hits | AID 504462; in the data active means inhibition above about 40%
GRK2 inh confirm: confirmation of human GRK2 inhibitors displacing RNA aptamer; aptamer displacement, % at 10 µM; shares compounds with GRK2 inh; bead-bound GRK2, FAM-aptamer displacement, flow cytometry; 2,000 compounds, 4% hits; AID 504451;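 active means aptamer displacement above 40%, near three times the noise of non-fluorescent compounds, on plates passing quality checks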;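 further: negative values mostly reflect intrinsic compound fluorescence rather than true enhancement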
Aptamer quench SP: quenches fluorescent RNA aptamer, GRK2 hit artifact; shares compounds with GRK2 inh; Carboxyfluorescein RNA aptamer on beads, flow cytometry quenching; hits give low values; fluorescence response (% of DMSO), % at 10 µM; 2,000 tested, under 10 active; AID 504580;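 active means compounds that quench the bead-bound fluorescent RNA probe, cutting fluorescence to under half of the solvent control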;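 further: counterscreen run without GRK2 so only probe quenching by compound is measured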
GRK2 confirm 2: confirmation of human GRK2 inhibitors binding RNA aptamer site; shares compounds with GRK2 inh; bead-bound GRK2, FAM-aptamer displacement, flow cytometry; inhibition of aptamer binding, % at 10 µM; 360 tested, under 10 active;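 active means inhibition of aptamer binding above 40%, about triple the noise seen with nonglowing compounds, on plates passing quality control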;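 further: negative values mostly come from compounds that fluoresce themselves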
FAM quench SP: counter-screen for GRK2 binding hits: quenchers of fluorescent RNA aptamer | shares compounds with GRK2 inh | fluorescence response vs DMSO, % at 10 µM | 360 tested, under 10 active | carboxyfluorescein RNA aptamer beads, flow cytometry quenching; hits give low values;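 active means response vs DMSO under 50%, meaning signal dropped by over half, treated as fluorescence quencher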;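 further: labelled aptamer on streptavidin beads without GRK2 as a quench counter-screen; 100% = bead fluorescence of DMSO wells and lower means quenching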
An asterisk follows results filed as active; x = not tested or not shown.

SMILES	Efflux pump mplx	Yeast superoxide	GRK2 inh	ATG4B inhibitor	GRK2 inh confirm	Aptamer quench SP	others
CSc1nc2ccc(Cl)cc2[nH]1	0.0	92.7	1.0	-2.6	x	x
O=C(NNC(=O)c1ccccc1C(=O)O)c1ccc(S(=O)(=O)N2CCCCC2)cc1	x	x	x	1.6	x	x
CCN(CC)CCNC(=O)CNC(=O)c1nn(-c2ccc(OC)c(OC)c2)c(=O)c2ccccc12	-0.3	109.2	0.0	-3.5	0.8	99.5
Cc1c(NS(=O)(=O)c2ccccc2)c(=O)n(-c2ccccc2)n1C	0.0	106.3	2.0	-12.8	x	x
C/[N+]([O-])=C\C1C(=O)CC(C)(C)CC1=O	0.0	96.0	1.0	0.1	x	x
O=C(CSc1nnc(-c2ccc(O)cc2)n1-c1ccccc1)CC(=O)Nc1ccccc1	1.3	95.6	92.0*	-8.6	x	x	GRK2 confirm 2=-18.9;FAM quench SP=102.0
Cc1cc(NC(=O)C2CCN(S(=O)(=O)c3cnc[nH]3)CC2)ccc1Br	-0.1	87.4	43.0*	-0.7	-0.8	100.4
COc1ccc(Cl)cc1NC(=O)NN1CCN(C)CC1	-0.1	102.9	0.0	-0.7	x	x
COc1ccc(-c2nc(C#N)c(NCCN(C)C)o2)cc1	0.0	98.2	49.0*	2.1	-3.6	102.3
C#CCOCCOCCOCCNc1nc(N2CCN(C(=O)CCCCCCCCCCNC(=O)[C@H]([C@@H](C)CC)n3cc(CCCCCN)nn3)CC2)nc(N2CCN(C(=O)CCCCCCCCCCNC(=O)[C@H]([C@@H](C)CC)n3cc(CCCCN=C(N)N)nn3)CC2)n1	0.9	101.6	0.0	x	x	x
N#Cc1cccc(NC(=O)CNc2cccc(S(=O)(=O)N3CCCCC3)c2)c1	-0.1	89.0	0.0	5.0	1.1	101.7
CCN(CC)CC#CCOC(c1ccccc1)c1ccccc1	-0.1	100.0	79.0*	-1.2	-4.8	98.9
CC1CCCC(C)N1C(=O)COC(=O)/C=C/c1ccco1 (configuration not stated)	-0.1	82.2	9.0	9.6	x	x
Cc1c(Cl)cccc1NC(=O)CCNC(=O)N1CC(=O)Nc2ccccc21	0.0	69.5	5.0	-2.5	x	x
Cc1ccc2nc(SCC(=O)c3c[nH]c4ccccc34)[nH]c2c1	0.0	86.6	58.0*	12.3	-0.6	106.9
O=C1NC(c2cccc(Br)c2)=N/C1=C\c1ccco1	0.2	92.4	50.0*	-6.4	-2.2	97.9
COCCNC(=O)c1ccccc1N(Cc1ccccc1)S(=O)(=O)c1ccc(C)cc1	0.3	96.2	15.0	2.7	-1.4	98.7
O=C(CN1C(=O)NC2(CCCc3ccccc32)C1=O)c1ccc(F)c(F)c1 (configuration not stated)	-0.3	87.6	0.0	-5.3	x	x
CCN(CC)CCCNC(=O)CNC(=O)c1nn(-c2ccc(OC)cc2)c(=O)c2ccccc12	0.0	96.2	0.0	-1.1	x	x
O=C(NC1CC1)c1cccc(NC(=O)c2cnn(-c3ccccc3)n2)c1	-0.2	95.0	4.0	-1.7	-0.7	94.2
CCOc1ccc(S(=O)(=O)Nc2cc(SCC(=O)O)c(O)c3ccccc23)cc1	-0.1	122.7	2.0	-20.9	x	x
Cc1ccccc1-c1cc(C(=O)NCc2cccc(C(F)(F)F)c2)nn1CC1CC(c2cccc([N+](=O)[O-])c2)=NO1 (configuration not stated)	0.0	103.2	0.0	25.7	x	x
O=C(NC1(C(F)(F)F)N=C2SCCN2C1=O)c1ccccc1F (configuration not stated)	-0.1	94.8	1.0	-5.4	x	x
COc1ccc(C(=O)N/C(=C/c2cccs2)C(=O)NCCCn2ccnc2)cc1OC	-0.6	94.4	0.0	0.1	x	x
